Screening data (PubChem BioAssay)
This excerpt belongs to a sample that is enriched for hits.
CHX counter = affects cycloheximide protein synthesis inhibition readout, counter-screen; cell reporter, cycloheximide protein synthesis inhibition counterscreen; max response, %; 12% of 300,000 active; in the data active = max response mostly above about 13%, no sharp cut-off; inactive = mostly below about 14%; also: read at 38.3 µM for the half of the compounds with a filed dose; 0% is about no effect
Lassa entry inh = Lassa virus entry inhibition. Potency, µM (titrated, usually from 37.9 µM), inactives show top-dose activity change, negative = inhibition, actives largely listed as inhibitors. 1.2% of 300,000 active. Lassa virus pseudotype entry inhibition, cell reporter; calls by dose curve; tested in HEK293 cells; also: potency is read from the fitted curve at half-maximal effect; % is scaled to controls: 0 for no effect and ±100 for the full control effect; nearly all actives have a fitted effect of over 50% in size
Marburg entry inh = inhibitors of Marburg virus binding or cell entry | Marburg virus pseudotyped entry inhibition, cell reporter | AID 540276 | Potency, µM (top dose mostly 37.8 µM), for inactives: top-dose activity change, negative = inhibition, hits mostly inhibitors | 1.8% of 300,000 active; calls by dose curve; tested in HEK293 cells; also: potency is read from the fitted curve at half-maximal effect; % is scaled to controls: 0 for no effect and ±100 for the full control effect
VACV mCherry inh = inhibitors of vaccinia virus infection (mCherry reporter signal); Vaccinia virus mCherry reporter infection, fluorescence; Potency, µM (highest dose often 36.5 µM), for inactives: at the top dose activity change, negative = inhibition, usual class: inhibitors; 0.63% of 310,000 active; AID 720579; calls by dose curve; tested in A549 cells; also: potency is read from the fitted curve at half-maximal effect; % is scaled to controls: 0 for no effect and ±100 for the full control effect; nearly all actives have a fitted effect of over 35% in size
Shiga inhibitor = blocks Shiga toxin action in Vero cells | Vero cells, Shiga toxin protein synthesis inhibition reporter | inhibition, % at 38.7 µM | 9.2% of 290,000 active | AID 2315; in the data active = inhibition mostly above about 28%, no sharp cut-off; inactive = mostly below about 43%; also: 0% is about no effect
Vaccinia Venus = inhibitors of vaccinia virus (Venus reporter) | Potency, µM (doses to about 36.5 µM), inactives show at the highest dose activity change, negative = inhibition, most hits filed as inhibitors | AID 720580 | 0.46% of 330,000 active | Vaccinia virus Venus reporter expression, fluorescence; calls by dose curve; tested in A549 cells; also: potency is read from the fitted curve at half-maximal effect; % is scaled to controls: 0 for no effect and ±100 for the full control effect; nearly all actives have a fitted effect of over 30% in size
Numbers without * were called inactive; i = inactive; ? = inconclusive; / = no result shown; + = active, no number; ! = not confirmed by another sample; [ ] = another dose, or the depositor's remark.

SMILES	CHX counter	Lassa entry inh	Marburg entry inh	VACV mCherry inh	Shiga inhibitor	Vaccinia Venus
CCN(CC)CCCNC(=O)c1c(O)c2ccccc2n(Cc2ccccc2)c1=O	-3	?	14µM*	?	-11	?
CC(=O)Nc1ccc(S(=O)(=O)c2ccc(N)cc2)cc1	18*!	/	/	-12%	24*!	-3%
O=C(NCc1ccccc1)C1C(=O)Nc2ccccc2C(=O)N1c1ccc2c(c1)OCCO2 (configuration not stated)	/	/	/	-6%	/	10%
O=S(=O)(Nc1ccc(-c2ccc(N3CCCC3)nn2)cc1)c1ccc(Br)cc1	/	-25%[46.1 µM]	/	i	/	-22%
Cc1nc(SCC(=O)Nc2ccc(S(=O)(=O)N3CCOCC3)cc2)c2c(C)c(C)sc2n1	/	1.1µM*	?	-13%	/	?
CS(=O)(=O)Oc1ccc2c(c1)O/C(=C\c1cccnc1)C2=O	12	5%	6%[46.1 µM]	i	20*	-10%
COC(=O)N/N=C/C1=CCC2CC1C2(C)C (configuration not stated)	6	-14%	-1%[14.2 µM]	-2%	10	-3%
O=C(NCCc1ccccc1)c1ccc(Cl)c(S(=O)(=O)N2CCOCC2)c1	24*	?	-2%[46.1 µM]	-17%	31	-16%
CCc1ccc(NC(=O)CCNC(=O)N2C[C@H]3C[C@@H](C2)c2cccc(=O)n2C3)cc1	27*	/	/	-1%	31*	5%
Cc1ccc(N(CC(=O)NCCc2ccccc2C)S(=O)(=O)N(C)C)cc1	/	0%[46.1 µM]	?	-2%	/	-5%
COc1ccc(C(=O)NC(=S)Nc2nc(C)cc(C)n2)cc1Br	21*	5%[46.1 µM]	1%[46.1 µM]	0%	3	8%
CN(C)c1ccc(/C=N/n2ncc3ccccc32)cc1	39*	13µM*	10µM*	-14%	98*	-13%
COc1ccc(CCNc2ncnc3sc(C(=O)N4CCCCC4)c(C)c23)cc1OC	/	/	/	-23%	/	-20%
CC1=CC2=NC(=O)/C(=C\c3cc(C)n(-c4ccccc4)c3C)C(=N)N2O1	-1	2%	?	-14%	1	7%
CC(C)n1cc(/C=N/Nc2ccc(C(=O)O)cc2)c2ccccc21	58*	-23%[46.1 µM]	5%[46.1 µM]	-21%	54*	-16%
COc1ccc(OCC(=O)N/N=C(\C)c2cc3ccccc3o2)cc1	26*	?	-40%	-20%	57*	-23%
Cc1ccc(C)c(Cn2nnc3c(=O)[nH]c(C(=O)NCc4ccco4)nc32)c1	-3	-18%[14.3 µM]	-17%	-7%	-21	-10%
Cc1ccc(S(=O)(=O)n2nc(-c3ccc(Cl)cc3)nc2NCc2ccc(F)cc2)cc1	/	?	-9%[46.1 µM]	-6%	/	8%
C/C(N)=C(/C#N)C(=O)CSc1nc2cc(Cl)ccc2s1	24*	68%[14.3 µM]	2%	-7%	+	-21%
COc1ccc(OC(=O)c2cnc3n(c2=O)CCS3)cc1	15*	1%	8%	0%	26	13%
O=c1cc(-c2ccc3c(c2)OCO3)oc2ccccc12	21*	20%	-2%	-4%	35	2%
CC1=C(C(=O)Nc2ccccc2)C(c2ccccc2[N+](=O)[O-])NC(=O)N1 (configuration not stated)	17*	/	/	i	37	-13%
NNC(=O)C(=O)Nc1ccc(O)cc1	23*	/	/	/	71	/
Cc1ccc([N+](=O)[O-])c(OCCN2C(=O)NC(C)(C)C2=O)c1	35	2%	-6%	/	25	/
O=C(CSc1nnc(-c2ccccc2Cl)n1Cc1ccco1)Nc1ccc2c(c1)OCCO2	13*	-24%	?	i	4	-15%
SMILES	CHX counter	Lassa entry inh	Marburg entry inh	VACV mCherry inh	Shiga inhibitor	Vaccinia Venus
CCn1c(COc2ccc(OC)cc2)nc2ccccc21	50*	2%	-6%	/	80*	/
Cc1nnc(SCC(=O)Nc2ccc3c(c2)OCO3)s1	-3	-7%[46.1 µM]	?	-8%	6	-9%
O=C(COc1ccccc1)Nc1ccc(Cl)cc1Cl	53*	/	/	/	93*	/
CCOc1ccc2nc(SCC(=O)c3cccs3)sc2c1	42*	?	?	-15%	139*	-27%
O=C(Nc1cccnc1)Nc1cccc(F)c1	18*	/	/	/	21	/
O=C(NC1CCCC1)C(c1cc2c(cc1[N+](=O)[O-])OCO2)N1CCCC1 (configuration not stated)	18*	?	-27%	i	66*	-4%
Cc1c(Cl)cccc1Nc1nn2c(=O)c3ccc(C(=O)N(C)Cc4ccccc4)cc3nc2s1	/	-4%[46.1 µM]	/	-14%	/	-11%
CCOC(=O)c1cc2sccc2n1CC(=O)OC	1	6%	-9%	-13%	-14	-13%
Cc1cc(C)nc(SCc2ccc(C(=O)N/N=C/c3ccncc3)cc2)n1	-1	-2%[46.1 µM]	4%[46.1 µM]	i	-6	-18%
Cc1ccc(NC(=O)C(=O)NCC(c2ccc3c(c2)OCO3)N2CCN(c3ccccc3)CC2)cc1 (configuration not stated)	/	-8%[46.1 µM]	/	-13%	/	-13%
Cc1ccc2nc(CN3CCN(C(=O)Nc4cccc(C)c4C)CC3)oc2c1	/	4%[46.1 µM]	/	-13%	/	-3%
Nc1nccnc1C(=O)N/N=C/c1ccco1	63*	/	/	/	93*	/
CCc1ccc(NC(=O)CSc2n[nH]c(C)c2[N+](=O)[O-])cc1	1	-6%	0%	-7%	1	-10%
Cc1cnc(NC(=O)C2COc3ccccc3O2)s1 (configuration not stated)	13	?	7.9µM*	/	39	-10%
O=[N+]([O-])c1cncn1CCN1CCOCC1	/	0%	?	-12%	/	-2%
Cn1cc([N+](=O)[O-])c(C(=O)Nc2ccc(-c3nc4ccccc4o3)cc2)n1	39*	/	/	/	69*	/
Cc1ccc(S(=O)(=O)N(CC(=O)NC2CC3CCC2C3)c2ccccc2)cc1 (configuration not stated)	/	/	/	-11%	/	-18%
Cc1ccc(C(=O)COC(=O)CCC(=O)Nc2ccc(Oc3cc(C)ccc3C(C)C)cc2)cc1	/	17%[46.1 µM]	-18%[46.1 µM]	-18%	/	-11%
c1ccc(N2CCN(c3nc4cc5c(cc4s3)OCCO5)CC2)cc1	84*	-1%	23%	/	95*	/
N#C/C(=C\c1ccc(N2CCOCC2)o1)C(=O)Nc1ccc(O)cc1	31*	?	?	?	68*	19%
C[C@@H]1CC[C@]2(O[C@@H](CCO)C[C@@H](O)[C@@H]2O)O1	-2	/	/	-9%	-8	6%
CN(C)C=Nc1ncc2c3ccccc3n(CCN(C)C)c2c1C#N	-5	-19%	11µM*	/	-12	-11%
Cc1ccccc1Cn1cc(CCC(=O)NCc2cccc(Br)c2)c2ccccc21	/	0%[46.1 µM]	/	-18%	/	-15%
